Here are results for 14 molecules from PMC8222333, “AsCas12a ultra nuclease facilitates the rapid generation of therapeutic cell medicines”.

Residue numbers refer to the chain shown, from its start.

In assay [1] the target is dAsCas12a WT (Acidaminococcus sp., UniProt U2UMQ6 1-1307, D908A;E993A;D1235A). Kind of assay: Spec-seq (native PAGE EMSA with sequencing of bound and unbound); 25 mM Tris-HCl pH 7.4, 150 mM KCl, 5 mM MgCl2, 10% glycerol, 1 mM DTT, 40 ng/uL salmon sperm DNA; 400 nM Cas12a, 480 nM crRNA, 50 nM library, 37 C 1 h; native P; high values mean tight binding. Background: A gel shift assay detects complexes by their altered migration in electrophoresis.

Assay [2] concerns the target dAsCas12a Ultra (Acidaminococcus sp., UniProt U2UMQ6 1-1307, M537R;F870L;D908A;E993A;D1235A). The assay is described as follows: Spec-seq (native PAGE EMSA with sequencing of bound and unbound); 25 mM Tris-HCl pH 7.4, 150 mM KCl, 5 mM MgCl2, 10% glycerol, 1 mM DTT, 40 ng/uL salmon sperm DNA; 400 nM Cas12a, 480 nM crRNA, 50 nM library, 37 C 1 h; native PAGE at room temperature; high values mean tight binding. The note with it: protein: recombinant.

Assay [3] has as its target dAsCas12a E174R (Acidaminococcus sp., UniProt U2UMQ6 1-1307, E174R;D908A;E993A;D1235A). The description is as above. As to conditions: protein: recombinant.
Assay [4] deals with dAsCas12a S542R (Acidaminococcus sp., UniProt U2UMQ6 1-1307, S542R;D908A;E993A;D1235A). Described as above. The note with it: protein: recombinant.
For assay [5], the target named is dAsCas12a K548R (Acidaminococcus sp., UniProt U2UMQ6 1-1307, K548R;D908A;E993A;D1235A). The description is as above. As to conditions: protein: recombinant.
Assay [6] has as its target d-enCas12a (Acidaminococcus sp., UniProt U2UMQ6 1-1307, E174R;S542R;K548R;D908A;E993A;D1235A). Described as above. The note with it: protein: recombinant.
The target in assay [7] is d-enCas12a-Ultra (Acidaminococcus sp., UniProt U2UMQ6 1-1307, E174R;S542R;K548R;M537R;F870L;D908A;E993A;D1235A). The assay is described as above. The note with it: protein: recombinant.

B1: TTTT (dsDNA)
DNA 1: GCTATCTAGTGCTCAGTACGCACTGTTTTAGGAAACTTCTGGCAGGACCAGGTCATGAGATCGGAAGAGCACACGTCTGAACTCCAGTCA
DNA 2: TGACTGGAGTTCAGACGTGTGCTCTTCCGATCTCATGACCTGGTCCTGCCAGAAGTTTCCTAAAACAGTGCGTACTGAGCACTAGATAGC
RNA: AAUUUCUACUCUUGUAGAUAGGAAACUUCUGGCAGGACC
As to B1, the binding signal in assay [1] was -5.51 lnKA; in assay [2] it was -3.17 lnKA; in assay [3] it was -2.29 lnKA; in assay [4] it was -2.76 lnKA; in assay [5], -4.73 lnKA; in assay [6], -0.44 lnKA. For the same molecule, the binding signal in assay [7] is -0.171 lnKA.

B2: AATT (dsDNA)
DNA 1: B1 DNA 1 with T26A, T27A
DNA 2: B1 DNA 2 with A64T, A65T
RNA: B1 RNA
As for B2, the binding signal is -8.59 lnKA in assay [2]; -8.34 lnKA in assay [3]; -8.01 lnKA in assay [4]; -5.1 lnKA in assay [6]; -2.64 lnKA in assay [7].

B3: ACTA (dsDNA)
DNA 1: B1 DNA 1 with T26A, T27C, T29A
DNA 2: B1 DNA 2 with A62T, A64G, A65T
RNA: B1 RNA
As to B3, the binding signal in assay [2] was -7.24 lnKA; in assay [3], -5.96 lnKA; in assay [4] it was -7.5 lnKA; in assay [6], -5.02 lnKA; in assay [7], -1.82 lnKA.

B4: ATTC (dsDNA)
DNA 1: B1 DNA 1 with T26A, T29C
DNA 2: B1 DNA 2 with A62G, A65T
RNA: B1 RNA
For B4, the binding signal is -6.67 lnKA in assay [1]; -4.57 lnKA in assay [2]; -3.93 lnKA in assay [3]; -4.41 lnKA in assay [4]; -5.19 lnKA in assay [5]; -0.519 lnKA in assay [6]. Moreover, the binding signal in assay [7] was -0.186 lnKA.

B5: AATA (dsDNA)
DNA 1: B1 DNA 1 with T26A, T27A, T29A
DNA 2: B1 DNA 2 with A62T, A64T, A65T
RNA: B1 RNA
In the case of B5, the binding signal in assay [2] is -8.32 lnKA; in assay [3], -7.04 lnKA; in assay [4] it was -8.13 lnKA; in assay [6] it was -2.24 lnKA; in assay [7] it was -0.762 lnKA.

B6: ATTT (dsDNA)
DNA 1: B1 DNA 1 with T26A
DNA 2: B1 DNA 2 with A65T
RNA: B1 RNA
With B6, the binding signal in assay [1] is -8.27 lnKA; in assay [2], -7.31 lnKA; in assay [3], -6.8 lnKA; in assay [4], -7.13 lnKA; in assay [5], -8.23 lnKA; in assay [6], -2.42 lnKA. Further, the binding signal in assay [7] is -0.548 lnKA.

B7: ACTC (dsDNA)
DNA 1: B1 DNA 1 with T26A, T27C, T29C
DNA 2: B1 DNA 2 with A62G, A64G, A65T
RNA: B1 RNA
Consider B7, for which the binding signal in assay [2] was -6.74 lnKA; in assay [3], -6.65 lnKA; in assay [4], -7.33 lnKA; in assay [6], -4.8 lnKA; in assay [7], -1.58 lnKA.

B8: AGGA (dsDNA)
DNA 1: B1 DNA 1 with T26A, T27G, T28G, T29A
DNA 2: B1 DNA 2 with A62T, A63C, A64C, A65T
RNA: B1 RNA
As for B8, the binding signal in assay [2] is -8.33 lnKA; in assay [4], -8.24 lnKA; in assay [6], -5.52 lnKA; in assay [7], -3.42 lnKA.

B9: AGAA (dsDNA)
DNA 1: B1 DNA 1 with T26A, T27G, T28A, T29A
DNA 2: B1 DNA 2 with A62T, A63T, A64C, A65T
RNA: B1 RNA
As to B9, the binding signal is -8.87 lnKA in assay [2]; -8.92 lnKA in assay [3]; -8.59 lnKA in assay [4]; -5.61 lnKA in assay [6]; -3.36 lnKA in assay [7].

B10: ACTT (dsDNA)
DNA 1: B1 DNA 1 with T26A, T27C
DNA 2: B1 DNA 2 with A64G, A65T
RNA: B1 RNA
B10: the binding signal in assay [2] was -8.57 lnKA; in assay [3], -8.23 lnKA; in assay [4], -7.91 lnKA; in assay [6], -5.7 lnKA; in assay [7] it was -3.19 lnKA.

B11: AATC (dsDNA)
DNA 1: B1 DNA 1 with T26A, T27A, T29C
DNA 2: B1 DNA 2 with A62G, A64T, A65T
RNA: B1 RNA
Turning to B11, the binding signal in assay [2] is -8.65 lnKA; in assay [3], -8.08 lnKA; in assay [4] it was -8.19 lnKA; in assay [5], -8.64 lnKA; in assay [6] it was -2.56 lnKA; in assay [7] it was -0.883 lnKA.

B12: ATTA (dsDNA)
DNA 1: B1 DNA 1 with T26A, T29A
DNA 2: B1 DNA 2 with A62T, A65T
RNA: B1 RNA
Regarding B12, the binding signal in assay [1] was -6.74 lnKA; in assay [2], -4.56 lnKA; in assay [3], -2.6 lnKA; in assay [4], -4.16 lnKA; in assay [5] it was -5.45 lnKA; in assay [6], -0.456 lnKA. Also, the binding signal in assay [7] is -0.172 lnKA.

B13: ACTG (dsDNA)
DNA 1: B1 DNA 1 with T26A, T27C, T29G
DNA 2: B1 DNA 2 with A62C, A64G, A65T
RNA: B1 RNA
Consider B13, for which the binding signal was -7.71 lnKA in assay [2]; -7.65 lnKA in assay [3]; -7.86 lnKA in assay [4]; -5.67 lnKA in assay [6]; -2.87 lnKA in assay [7].

B14: ATTG (dsDNA)
DNA 1: B1 DNA 1 with T26A, T29G
DNA 2: B1 DNA 2 with A62C, A65T
RNA: B1 RNA
Take B14: the binding signal is -7.65 lnKA in assay [1]; -5.43 lnKA in assay [2]; -4.83 lnKA in assay [3]; -4.9 lnKA in assay [4]; -6.23 lnKA in assay [5]; -1.2 lnKA in assay [6]. Moreover, the binding signal in assay [7] is -0.339 lnKA.
